According to PubChem BioAssay (Tox21):
“And” between values parts separate entries of the source, which are not always exact repeats. Identical values can stand only once. More than one record can exist for a structure, and the calls need not agree. The source made the active and inactive calls. Unless noted, the call rests on the fitted dose curve; in most records, active means well fitted curve in the direction sought with a large enough effect in the repeat runs; inconclusive means weak or mixed curves; inactive means no such curve, though single readings can be large; an effect the other way counts as inactive or inconclusive.

Columns and labels:
[1] = qHTS assay for small molecules that induce genotoxicity in human embryonic kidney cells expressing luciferase-tagged ATAD5 (AID 651632); further: nearly all actives have a fitted effect of over 15% in size
How it was run: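 DMSO vehicle served as the control. HEK293T reporter cells, 16 hr at 37C, then 30 min Amplite at room temperature; ATAD5 induction is measured as luciferase activity.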

[2] = qHTS assay for small molecule agonists of the p53 signaling pathway - cell viability (AID 651633; calls by dose curve; further: nearly all actives have a fitted effect of over 30% in size; further: potency means the concentration at half of the fitted maximal effect)
How it was run: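 p53RE-bla cells were treated with compound for 16 hours at 37 C. Cytotoxicity was then measured as CellTiter-Glo luminescence after 30 min at room temperature.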

[3] = qHTS assay for small molecules that induce genotoxicity in human embryonic kidney cells expressing luciferase-tagged ATAD5 - cell viability (AID 651634; calls by dose curve; further: nearly all actives have a fitted effect of over 25% in size; further: potency means the concentration at half of the fitted maximal effect)
How it was run: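 Here HEK293T cells with the ATAD5 luciferase reporter are incubated with test compounds for 15.5 hr, and cytotoxicity is then gauged by measuring protease activity in live cells using fluorescence.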

[4] = qHTS assay for small molecule disruptors of the mitochondrial membrane potential - cell viability (AID 720634; calls by dose curve; further: nearly all actives have a fitted effect of over 20% in size; further: potency means the concentration at half of the fitted maximal effect)
How it was run: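 Viability of HepG2 cells is scored from ATP content by luminescence; cells are exposed to compound for 1 hr at 37 C and 5% CO2, then dosed with m-MPI dye before the CellTiter-Glo reagent.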

[5] = qHTS assay for small molecule disruptors of the mitochondrial membrane potential (AID 720635); further: potency means the concentration at half of the fitted maximal effect
How it was run: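 HepG2 cells exposed to compound 1 hr at 37C, then Mito-MPS dye 30 min. Ratio read of aggregate (540/590 nm) versus monomer (490/535 nm) fluorescence.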

[6] = qHTS assay to test for compound auto fluorescence at 590 nm (red) in HepG2 cells (AID 720674)
How it was run: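 Seeding: 2,000 HepG2 cells/well, MEM/10% FBS, overnight 37 C. Dosing: compound vs DMSO. Incubation: 1 hr, 37 C, 5% CO2. Read: fluorescence 540 ex/590 em, Rose Bengal sodium as red reference.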

[7] = qHTS assay to test for compound auto fluorescence at 535 nm (green) in HepG2 cells (AID 720675)
[8] = qHTS assay to test for compound auto fluorescence at 460 nm (blue) in HEK293 cells (AID 720678)
How it was run: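 Intrinsic compound fluorescence is recorded in live HEK293 cultures after overnight incubation at 37C, 5% CO2, using excitation 405 nm and emission 460 nm. Values are referenced to triamterene.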

[9] = qHTS assay to test for compound auto fluorescence at 590 nm (red) in HEK293 cells (AID 720679)
How it was run: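 Red autofluorescence, HEK293 cells: 2,000 cells/well; attach 4-5 hr 37C; add 23 nL cpd or DMSO; incubate o/n 37C 5% CO2; read Ex540/Em590; Rose Bengal sodium reference.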

[10] = qHTS assay to test for compound auto fluorescence at 535 nm (green) in HEK293 cells (AID 720680)
[11] = qHTS assay to test for compound auto fluorescence at 460 nm (blue) in HEK293 cell free culture (AID 720681)
How it was run: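 Compounds were added to cell-free DMEM with 10% FBS and fluorescence read directly. The blue channel used 405 nm excitation and 460 nm emission, with triamterene as the reference fluorophore.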

[12] = qHTS assay to test for compound auto fluorescence at 535 nm (green) in HEK293 cell free culture (AID 720682)
How it was run: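 No cells present: wells hold DMEM supplemented with 10% FBS, into which compound or vehicle is pinned. Green emission is then recorded (485 nm excitation, 535 nm emission) and scaled to fluorescein.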

[13] = qHTS assay to test for compound auto fluorescence at 590 nm (red) in HEK293 cell free culture (AID 720683)
How it was run: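 Cell-free wells of DMEM with 10% FBS received compound, and intrinsic fluorescence was read at excitation/emission 540/590 nm. Values expressed as equivalence to Rose Bengal sodium.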

[14] = qHTS assay to test for compound auto fluorescence at 590 nm (red) in HepG2 cell free culture (AID 720684)
How it was run: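 Auto fluorescence equivalency versus Rose Bengal sodium, red channel Ex/Em 540/590 nm; compounds in cell-free MEM/10% FBS; DMSO vehicle control.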

[15] = qHTS assay to test for compound auto fluorescence at 460 nm (blue) in HepG2 cell free culture (AID 720685)
How it was run: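 Cell-free plates of MEM plus 10% FBS received 23 nL compound or DMSO vehicle; blue-channel (405/460 nm) intensity scored against triamterene as reference fluorophore.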

[16] = qHTS assay to test for compound auto fluorescence at 535 nm (green) in HepG2 cell free culture (AID 720686)
[17] = qHTS assay to test for compound auto fluorescence at 460 nm (blue) in HepG2 cells (AID 720687)
How it was run: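 HepG2 cells in MEM with 10% FBS, attached overnight at 37 C, were exposed to compound or DMSO for 1 hr at 37 C, 5% CO2. Blue fluorescence was read at 405/460 nm, with triamterene as reference fluorophore.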

[18] = qHTS assay for small molecule agonists of the p53 signaling pathway (AID 651631; calls by dose curve; further: nearly all actives have a fitted effect of over 15% in size; further: potency means the concentration at half of the fitted maximal effect)
How it was run: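 Agonist mode screen using a stably integrated beta-lactamase gene under p53 response elements in HCT-116 cells. Compound exposure lasts 16 h at 37 °C; fluorescence intensity is measured following 2 h FRET substrate loading.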

[19] = target: Glucocorticoid receptor (Homo sapiens) (UniProt P04150); assay: qHTS assay to identify small molecule agonists of the glucocorticoid receptor (GR) signaling pathway (AID 720691; active means well fitted activation curve with a large enough effect in the signal ratio in the repeat runs, not every such curve was filed as active; inconclusive means weak or mixed curves, or effect the other way; inactive means no such curve, though single readings can be large or run the other way; the % refers to the signal ratio; further: potency means the concentration at half of the fitted maximal effect)
Chain of Glucocorticoid receptor (Homo sapiens) (P04150 whole entry, looked up): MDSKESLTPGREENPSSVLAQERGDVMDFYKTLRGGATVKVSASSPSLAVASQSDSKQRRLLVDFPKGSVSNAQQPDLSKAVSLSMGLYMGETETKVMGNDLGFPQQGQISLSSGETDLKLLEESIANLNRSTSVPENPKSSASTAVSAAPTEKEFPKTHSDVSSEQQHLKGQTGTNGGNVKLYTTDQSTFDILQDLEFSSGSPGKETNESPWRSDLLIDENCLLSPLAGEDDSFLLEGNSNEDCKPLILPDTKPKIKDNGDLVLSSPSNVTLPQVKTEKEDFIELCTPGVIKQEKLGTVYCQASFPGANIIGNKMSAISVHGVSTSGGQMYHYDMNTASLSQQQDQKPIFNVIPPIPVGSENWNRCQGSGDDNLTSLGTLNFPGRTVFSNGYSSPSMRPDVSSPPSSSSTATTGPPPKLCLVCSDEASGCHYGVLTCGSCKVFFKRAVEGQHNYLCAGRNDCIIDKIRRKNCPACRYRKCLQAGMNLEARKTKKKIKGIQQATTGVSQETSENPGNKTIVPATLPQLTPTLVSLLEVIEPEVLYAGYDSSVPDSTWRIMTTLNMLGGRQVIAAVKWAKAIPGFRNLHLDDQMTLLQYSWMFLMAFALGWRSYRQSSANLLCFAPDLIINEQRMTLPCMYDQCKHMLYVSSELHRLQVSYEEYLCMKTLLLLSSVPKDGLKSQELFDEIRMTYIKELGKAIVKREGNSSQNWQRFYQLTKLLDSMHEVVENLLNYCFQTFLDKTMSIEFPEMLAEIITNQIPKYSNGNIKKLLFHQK
How it was run: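 Compounds in DMSO, alongside positive controls, were added to GR-bla HeLa reporter cells and incubated 18 h at 37 C; GRE-driven beta-lactamase was detected by fluorescence after 2 h with FRET substrate at room temperature.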

[20] = target: Glucocorticoid receptor (Homo sapiens) (UniProt P04150); assay: qHTS assay to identify small molecule antagonists of the glucocorticoid receptor (GR) signaling pathway (AID 720692; active means well fitted inhibition curve with a large enough effect in the signal ratio in the repeat runs, not every such curve was filed as active; inconclusive means weak or mixed curves, or effect the other way; inactive means no such curve, though single readings can be large or run the other way; the % refers to the signal ratio; further: potency means the concentration at half of the fitted maximal effect)
How it was run: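 In a 1536-well cell format, compounds were added 4 h after seeding GR-bla HeLa cells, together with dexamethasone at 5 nM final; reporter activity was measured by FRET-substrate fluorescence following 18 h at 37 C.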

Measured: Potency

CC(C)NC[C@@H](O)COc1ccc(CC(N)=O)cc1
not listed: [18] | [19] | [20]
inactive: all other assays above

Cc1c2ccccc2c(C)c2c1ccc1ccccc12
active: [18] 30.3 µM and 54.5 µM | [4] 12.1 µM | [5] 5.39 µM and 24.3 µM | [19] 3.85 µM and 54.9 µM [inconclusive]
not listed: [2] | [20]
inactive: all other assays above

CC(C)(C)c1csc(-c2cc3cc(OCc4ccccc4CC(=O)O)ccc3o2)n1
active: [2] 15.4 µM | [3] 24.3 µM | [4] 61.1 µM | [5] 4.86 µM
not listed: [18] | [19] | [20]
inactive: all other assays above

Cc1ccc(C(C)C)cc2c(C)ccc1-2
not listed: [18]
inactive: all other assays above

Sc1nc2ccccc2s1
not listed: [1] | [3] | [5] | [6] | [8]
inactive: all other assays above

CCCC[P+](C)(CCCC)CCCC
active: [5] 13.9 µM
not listed: [17] | [18] | [20]
inactive: all other assays above

Cc1c(C)c2c(c(C)c1O)CC[C@@](C)(CCC[C@H](C)CCC[C@H](C)CCCC(C)C)O2
not listed: [18] | [20]
inactive: all other assays above

C=C(C)c1cccc(C(=C)C)c1
not listed: [18]
inactive: all other assays above

CC(C)Cn1cnc2c(N)nc3ccccc3c21
not listed: [18]
inactive: all other assays above

COc1cc2nc(N3CCN(C(=O)c4ccco4)CC3)nc(N)c2cc1OC
active: [18] 13.3 µM
not listed: [1] | [3] | [8] | [20]
inactive: all other assays above

CCCCCCCCCCCCCC[N+](C)(C)Cc1ccccc1
active: [2] 23.7 µM and 69.6 µM | [3] 69.6 µM | [4] 62.1 µM | [5] 11.9 µM and 27.7 µM
not listed: [18] | [19] | [20]
inactive: all other assays above

CC(N=C(NC#N)Nc1ccncc1)C(C)(C)C (centres undefined)
not listed: [17] | [18]
inactive: all other assays above

OC/C=C/CO
not listed: [3] | [4] | [5] | [6] | [13] | [19] | [20]
inactive: all other assays above

Cc1cc(C(C)(C)C)c(O)c(C)c1Cn1c(=O)n(Cc2c(C)cc(C(C)(C)C)c(O)c2C)c(=O)n(Cc2c(C)cc(C(C)(C)C)c(O)c2C)c1=O
active: [5] 9.69 µM
not listed: [18] | [20]
inactive: all other assays above

CN(C)C(=O)COC(=O)Cc1ccc(OC(=O)c2ccc(N=C(N)N)cc2)cc1
not listed: [18]
inactive: all other assays above

CCn1c2ccccc2c2cc([N+](=O)[O-])ccc21
active: [4] 30.6 µM | [5] 30.6 µM
not listed: [18] | [19] | [20]
inactive: all other assays above

CCCCCCCCCCOC(=O)c1ccccc1C(=O)OCCCCCCCC
not listed: [18] | [20]
inactive: all other assays above

O=C(O)CN(CCN(CC(=O)O)CC(=O)O)CC(=O)O
not listed: [1] | [2] | [4] | [5] | [19] | [20]
inactive: all other assays above

CC(=O)CC(=O)Nc1ccc(S(=O)(=O)O)cc1
not listed: [3] | [4] | [5] | [17] | [20]
inactive: all other assays above

COc1c(C)c2c(c(O)c1C/C=C(\C)CCC(=O)OCCN1CCOCC1)C(=O)OC2
active: [18] 0.106 µM
not listed: [2] | [20]
inactive: all other assays above

COc1cc(/C=C/c2ccccc2)oc(=O)c1
active: [5] 71 µM
not listed: [1]
inactive: all other assays above

O=C1C(c2[nH]c3ccc(S(=O)(=O)O)cc3c2O)=Nc2ccc(S(=O)(=O)O)cc21
not listed: [1] | [17] | [19] | [20]
inactive: all other assays above

C=CCCC(=O)/C=C/C1C(C)=CCCC1(C)C (centres undefined)
active: [5] 61.1 µM
not listed: [18]
inactive: all other assays above

Cl[Si](Cl)(c1ccccc1)c1ccccc1
active: [5] 5.57 µM
not listed: [18] | [20]
inactive: all other assays above

Cc1ccc(C)cc1
not listed: [18]
inactive: all other assays above

Nc1nc(N)nc(-c2cc(Cl)ccc2Cl)n1
not listed: [18]
inactive: all other assays above

C#C[C@]1(OC(C)=O)CC[C@H]2[C@@H]3CCC4=C[C@@H](OC(C)=O)CC[C@@H]4[C@H]3CC[C@@]21C
active: [5] 13.3 µM | [20] 9.52 µM
29.8 µM (active) and inactive: [2]
not listed: [13] | [17] | [18]
inactive: all other assays above
